In PubChem BioAssay AID796 (Columbia University Molecular Screening Center, 2007):
Out of some 94,000 compounds screened, about 410 (0.44%) were called active.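 The calls were made as follows: active = inhibition above about 30% together with a positive call from visual inspection of the well image (limit read from the data); inconclusive = inhibition above a set limit but visual check negative; inactive = inhibition not above a set limit, visual check negative.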 Shown is part of a subset that was picked to be rich in actives.

test: inhibitors of IL-1B driven NFkB p65 nuclear import, primary screen, imaging, HUVEC, IL-1B stimulus, high-content imaging (AID 796); settings: HUVEC IL-1B NFkB p65 nuclear translocation imaging; at 2 µM; stronger effect = higher value;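 also: nuclear over cytoplasmic p65 intensity ratio measured by imaging; 0% = IL-1B stimulated DMSO wells and 100% = unstimulated DMSO wells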

inhibition, inactive:
CC1C/C(=N/NC(=O)c2cccs2)CC(C)(C)C1 (stereo not drawn) 25.5%
CN(CC(=O)Nc1cccc2c1CCCC2)S(=O)(=O)c1ccc(Cl)cc1 8.4%
CC(C)CNS(=O)(=O)c1ccc(OCC(=O)Nc2ccc3c(c2)OCO3)c(Cl)c1 -10.8%
COc1ccc(/C=N\NC(=O)c2sc(N)nc2C)cc1OC 1.2%
c1ccc2c(C[n+]3csc4ccccc43)cccc2c1 -13.2%
CC(C)(C)c1ccc(C(=O)CSc2ncn[nH]2)cc1 -29.2%
O=C(COc1ccc(Cl)cc1)NCCC1=CCCCC1 1.3%
CN(C)c1ccnc(Oc2ccc(F)cc2)c1C#N -4.4%
CONC(=O)c1cc(OCC(F)(F)F)ccc1OCC(F)(F)F 4.4%
CC(=O)Nc1ccc(S(=O)(=O)N2CCN(C(=O)c3ccccc3F)CC2)cc1 -10.6%
O=C(Cn1cncn1)N/N=C/c1c2ccccc2cc2ccccc12 10.3%
CCc1nc(C)ccc1OCC(=O)N(CC)CC 5.7%
O=C(Nc1ncc2c(n1)-c1ccccc1OC2)c1ccc(Cl)cc1 3.3%
CCC1(C)Cc2c(sc3[nH]c(=S)n(Cc4ccccc4)c(=O)c23)CO1 (stereo not drawn) -4.8%
Cc1cccc(COc2ccccc2/C=N/Nc2ccc([N+](=O)[O-])cc2)c1 -18.1%
Cc1occc1C(=O)NNC(=S)NCC(C)C -8.5%
Cn1c(CO)cnc1SCc1ccccc1 -4.6%
COC(=O)Nc1sc2nc(C)cc(C)c2c1-n1cccc1 8.1%
O=C(Nc1ccccc1-c1nnn(CC(=O)N2CCCc3ccccc32)n1)c1cccc(Cl)c1 9.4%
Cc1ccccc1NC(=O)C(C)c1ccc(-c2ccccc2)c(F)c1 (stereo not drawn) -13%
Cc1ccc(SCC(=O)Nc2ncc(C)s2)cc1 -75.7%
COc1ccc(C2=NOC3(CC(=O)N(c4ccc(Cl)cc4)C3=O)C2)c(OC)c1 (stereo not drawn) 0.4%
CC(=O)Nc1ccc(N2C(=O)C3C4CC(=O)C(c5ccccc54)C3C2=O)cc1 (stereo not drawn) 4.6%
Cc1ccc(-n2c(=O)cc(N3CCN(Cc4ccccc4)CC3)[nH]c2=O)cc1 -36.5%
O=C(CSc1nnc(-c2c[nH]c3ccccc23)o1)c1ccccc1 11.5%
COc1ccc(C(=O)c2c(C)oc3cc([N+](=O)[O-])c(O)c([N+](=O)[O-])c23)cc1 -48.7%
CSc1ccccc1-c1nnc(-c2ccc(Cl)cc2)o1 -15.4%
COc1cc(C(=O)N2CCN(C/C=C/c3ccccc3)CC2)cc(OC)c1C -3.7%
COc1ccc(OC)c(S(=O)(=O)Nc2ccccc2F)c1 -16.7%
COC(=O)C(NC(=O)c1ccc(OC)cc1)(Nc1ncc(S(=O)(=O)c2ccc([N+](=O)[O-])cc2)s1)C(F)(F)F (stereo not drawn) 10.1%
c1ccc(COc2ccccc2CNCc2cccnc2)cc1 -12.3%
COc1ccccc1NC(=O)c1ccc(C)s1 -3.2%
CCCCOc1ccc(C(=O)NCc2ccncc2)cc1 -7.4%
COC(=O)c1ccc(CSc2ccc3nnc(-c4ccccc4)n3n2)o1 -0.1%
CCOC(=O)C1Sc2[nH]c(=O)sc2C(c2ccc(Cl)cc2)C1C(=O)OCC (stereo not drawn) -11%
Cc1cc(C)cc(N(CC(=O)Nc2c(C)n(C)n(-c3ccccc3)c2=O)S(C)(=O)=O)c1 -3.1%
O=C(CSc1nnnn1C1CCCC1)Nc1ccc2c(c1)OCCO2 -42.7%
O=C(Oc1ccc([N+](=O)[O-])cc1)c1ccc2ccccc2n1 1.7%
Cc1[nH]nc(-c2ccc(OCc3cnn(-c4ccccc4)c3)cc2O)c1Oc1ccc(Cl)cc1 -4.6%
COc1ccc(S(=O)(=O)N2CCOCC2)c(C)c1C -1.9%
O=S(=O)(c1ccc(Br)cc1)n1ccc2ccccc21 5.3%
Cc1cc(C)n(C(=O)CCNC(=O)c2ccccc2Cl)n1 0.3%
CCCOC(=O)Nc1sc2c(c1C(=O)OCC)CCC2 4.6%
O=C(Oc1ccccc1C(=S)N1CCCCC1)c1cc([N+](=O)[O-])cc([N+](=O)[O-])c1 -5.6%
COc1ccc(Cl)cc1NC(=O)CN(C)C(=O)CNC(=O)C12CC3CC(CC(C3)C1)C2 -36%
Cc1ccc(-n2nc(N)c3c(=O)oc(N(C)C)nc32)cc1 -5.7%
CC(C)n1c(-c2cccs2)nc2ccccc21 -4.4%
CC(C)(CNCC(O)c1ccccc1)N1CCOCC1 (stereo not drawn) -8.1%
Cc1nn(C)c(Oc2ccc(Cl)cc2)c1C=O -7.4%
Cc1ccc(N)cc1-n1c(C)ccc1C 4.3%
COc1ccc(CC(=O)Nc2ccc(-c3nnc(-c4ccc(C)cc4)o3)cc2)cc1 -3.1%
O=C(Nc1ccc(-n2ccnc2P(=O)(O)c2ccccc2)cc1)c1ccccc1Br -9.1%
O=C(CSCc1c(Cl)cccc1Cl)NN1C(=O)c2ccccc2C1=O 7.6%
CCOC(=O)c1c(NC(C)=O)sc2c(O)c(Br)ccc12 -8%
CN(C)c1ccnc2sc3c(=O)n(-c4ccc(Cl)cc4)cnc3c12 -8.3%
COc1cc(C(=O)NC(=S)NCc2ccco2)cc(OC)c1OC -3.4%
CCOc1ccc(Nc2nc(Cc3nnc(SCC(=O)NC4CCCC4)n3C)cs2)cc1 -8.9%
Cc1ccc(-c2csc(N(Cc3ccco3)C(=O)c3cccs3)n2)cc1 0.8%
CN(NC(=O)c1ccccc1)c1nc2ccccc2nc1C(F)(F)F 12.5%
COc1ccc(NC(=O)CSc2nc(NS(=O)(=O)c3ccc(C)cc3)cc(=O)[nH]2)cc1 0.1%
Cc1cccc(-n2nc3c(c2NC(=O)c2ccc(Br)o2)CSC3)c1C 0%
CNC(=S)NNC(=O)c1sccc1OCc1ccccc1 -4%
Cc1ccc(C(=O)c2c(NC(=O)c3ccncc3)sc3c2CCCC3)cc1 2.2%
Cc1ccc(/C=N/NC(=O)C(NC(=O)c2ccccc2)c2n[nH]c(=O)c3ccccc23)cc1 (stereo not drawn) -3.6%
Nc1ccccc1SCc1cc([N+](=O)[O-])cc2c1OCOC2 -1.6%
Cc1ccc(N(CC(=O)Nc2cc(C)cc(C)c2)S(=O)(=O)c2cccc3nonc23)cc1 0.6%
O=C(Nc1nnc(CCOCCOCCc2nnc(NC(=O)c3ccco3)s2)s1)c1ccco1 2.1%
O=C(CN1CCCCCC1)Nc1ccc(Br)cc1Br 5.3%
CC(=O)c1cn(CCCCCCCCCCn2cc(C(C)=O)c(=O)[nH]c2=O)c(=O)[nH]c1=O -1.7%
COc1cc(/C=N/O)cc(Br)c1OCc1cccc(Cl)c1 -0.3%
CC(C)(C)NC(=O)COc1ccc(CNc2ccc3[nH]c(=O)[nH]c3c2)cc1 6.7%
O=C(CNC(=O)c1cc2c(s1)CCC2)Nc1ccccc1Br -43.6%
Cc1nc2c(-c3ccc(F)cc3)c(C)nn2c(C)c1CCC(=O)NCc1ccco1 8.1%
CC(=O)Nc1ccc(C(=O)CSc2nnc(Cc3ccccc3)o2)cc1 -5.2%
c1cncc(-c2nnc3n2C2(CCCCC2)Cc2ccccc2-3)c1 -4.9%
S=c1[nH]nc(-c2ccco2)n1/N=C/c1ccc(Br)s1 -1.5%
CC(CC(=O)Nc1cc(C(F)(F)F)ccc1Cl)c1ccccc1 (stereo not drawn) -2.6%
CCOC(=O)COc1cc(OCC(=O)OCC)c2c(=O)cc(-c3ccccc3)oc2c1 5.4%
O=[N+]([O-])c1ccccc1OCCCCN1CCCCC1 1.7%
Cc1ccc(S(=O)(=O)N(C)C2(C)CCS(=O)(=O)C2)cc1 (stereo not drawn) -19.1%
Cn1c(CNc2nc(-c3ccccc3)cs2)nnc1SCC(=O)c1ccccc1 -14.8%
O=C(Nc1nnc(SCc2c(Cl)cccc2Cl)s1)C1CCCO1 (stereo not drawn) 6.6%
CCc1ccc(/C=N/NC(=O)c2ccc(OC3CCCC3)cc2)s1 0.3%
O=C(/C=C/c1ccco1)Nc1ccc(Oc2ccccc2)cc1 -2.7%
Cc1cccc(NC(=O)c2ccc(OCC(=O)NCc3ccccc3)cc2)c1C 12.8%
Cc1ccc(C(c2nnnn2CS(=O)(=O)c2ccc(C)cc2)N2CCC(C)CC2)cc1 (stereo not drawn) -0.3%
O=C(CSCc1ccc([N+](=O)[O-])cc1)NCCSCc1ccccc1 8.4%
COC(=O)C1(O)CC(C(C)C)=NN1C(=O)c1ccc(Cl)cc1 (stereo not drawn) -3.2%
CSCCC(C(=O)NC1=NCCS1)N1C(=O)c2ccccc2C1=O (stereo not drawn) -15.1%

inhibition, active:
COc1ccc(OCC(=O)N2CCN(C(=O)c3cccs3)CC2)cc1 42.9%
Cc1cccc(NC(=O)c2cc(N3C(=O)CCC3=O)ccc2Cl)n1 32.1%
CC(C)(CNC(=O)c1cc(=O)[nH]c2ccccc12)N1CCOCC1 31%
CSc1nc(N(C)NC(=O)c2cccc(C)c2)c2ccccc2n1 34.2%
O=C(CSc1nc2ncccc2[nH]1)Nc1ccc2c(c1)OCCO2 97%
Cc1cc(C)cc(N(C(C)C(=O)Nc2c(C)n(C)n(-c3ccccc3)c2=O)S(C)(=O)=O)c1 (stereo not drawn) 47.4%
CCOCC(=O)Nc1sc2c(c1C(=O)OCC)CCCC2 31.1%
COc1ccccc1C1C2=C(COC2=O)Nc2cc3c(cc21)OCO3 (stereo not drawn) 39.9%
Cc1ccc(-n2nc3c(c2NC(=O)c2ccc4c(c2)OCO4)CSC3)c(C)c1 36%
